The source made the active and inactive calls. The calls were made as follows: active = hit-call score of the fitted dose curve at least 0.9, where 1 is the maximum; inactive = score below 0.9.
Tests used:
Conditions in all cases: mRNA level, 48 h; actives raise or lower the signal
[1] = read-out: CYP2C9 (gene 1559); assay: LTEA_HepaRG_CYP2C9: Life Technologies and Expression Analysis (LTEA) Assay for CYP2C9 using HepaRG (AID 2283484)
Outline: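 Differentiated human HepaRG cells were exposed 48 h in serum-free induction medium to eight half-log concentrations up to 100 uM in 0.5% DMSO. CYP2C9 mRNA was measured by qRT-PCR, normalized to ACTB, GAPDH and POLR2A, and fitted bidirectionally against DMSO.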

[2] = read-out: CYP2E1 (gene 1571); assay: LTEA_HepaRG_CYP2E1: Life Technologies and Expression Analysis (LTEA) Assay for CYP2E1 using HepaRG (AID 2283485)
Outline: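 Human liver line HepaRG, plated 48 h, then serum-free induction medium + chemical x 48 h; 8-pt CRC from 100 uM, half-log, 0.5% DMSO, n=2. Readout: CYP2E1 mRNA qRT-PCR vs ACTB/GAPDH/POLR2A; bidirectional fit vs DMSO.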

[3] = read-out: CYP4A11 (gene 1579); assay: LTEA_HepaRG_CYP4A11: Life Technologies and Expression Analysis (LTEA) Assay for CYP4A11 using HepaRG (AID 2283486)
Outline: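 HepaRG, 48 h chem exposure, 8 conc (100 uM top, half-log), 0.5% DMSO vehicle; qRT-PCR readout, housekeeping-gene normalized; bidirectional curve fit vs DMSO baseline.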

[4] = read-out: Cytochrome P450 3A4 (Homo sapiens) (UniProt P08684); assay: LTEA_HepaRG_CYP3A4: Life Technologies and Expression Analysis (LTEA) Assay for CYP3A4 using HepaRG (AID 2283487)
Outline: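 Differentiated HepaRG cells, plated 48 h, then dosed 48 h in serum-free induction medium with 0.5% DMSO, 8 half-log concentrations up to 100 uM, duplicate. CYP3A4 mRNA by qRT-PCR, normalized to ACTB/GAPDH/POLR2A; bidirectional fit versus DMSO.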

[5] = read-out: DNA damage-inducible transcript 3 (DDIT3), DDIT3 (gene 1649); assay: LTEA_HepaRG_DDIT3: Life Technologies and Expression Analysis (LTEA) Assay for DNA damage-inducible transcript 3 (DDIT3) using HepaRG (AID 2283488)
Outline: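 HepaRG plated 48 h, switched to serum-free induction medium, dosed 48 h (100 uM top, half-log, 8 pts, 0.5% DMSO, n=2); RNA isolated; DDIT3 by qRT-PCR; bidirectional curve fit vs DMSO.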

[6] = read-out: Pro-epidermal growth factor (Homo sapiens) (UniProt P01133); assay: LTEA_HepaRG_EGF: Life Technologies and Expression Analysis (LTEA) Assay for Epidermal growth factor (EGF) using HepaRG (AID 2283489)
Outline: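 HepaRG, 48 h dosing, 100 uM top, half-log x8, 0.5% DMSO. Readout: TaqMan qRT-PCR (Fluidigm array), housekeeping-normalized. Gain or loss of signal fit vs DMSO.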

[7] = read-out: Early growth response protein 1 (EGR1) transcription factor, EGR1 (gene 1958); assay: LTEA_HepaRG_EGR1: Life Technologies and Expression Analysis (LTEA) Assay for Early growth response protein 1 (EGR1) transcription factor using HepaRG (AID 2283490)
Outline: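 Differentiated human HepaRG cells in serum-free induction medium were exposed in duplicate for 48 h to eight concentrations (top 100 uM, half-log steps) in 0.5% DMSO. EGR1 mRNA was quantified by qRT-PCR, normalized to ACTB, GAPDH and POLR2A, and fitted bidirectionally versus DMSO.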

[8] = read-out: Ezrin (EZR), EZR (gene 7430); assay: LTEA_HepaRG_EZR: Life Technologies and Expression Analysis (LTEA) Assay for Ezrin (EZR) using HepaRG (AID 2283491)
Outline: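 EZR transcript levels came from Fluidigm qRT-PCR and were normalized to three housekeeping genes after 48 h chemical exposure of HepaRG cells. Dosing used an 8-point half-log series with a 100 uM top concentration in 0.5% DMSO, tested in duplicate; both directions were fitted versus vehicle.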

[9] = read-out: Cytochrome P450 3A7 (Homo sapiens) (UniProt P24462); assay: LTEA_HepaRG_CYP3A7: Life Technologies and Expression Analysis (LTEA) Assay for CYP3A7 using HepaRG (AID 2283492)
Outline: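 Human HepaRG liver cells, 48 h post-plating, switched to serum-free induction medium and exposed in duplicate for 48 h. Dosing: 100 uM top, half-log dilutions, 8 points, 0.5% DMSO vehicle. Read-out: CYP3A7 mRNA, gain or loss fitted against DMSO baseline.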

[10] = read-out: CYP3A5 (gene 1577); assay: LTEA_HepaRG_CYP3A5: Life Technologies and Expression Analysis (LTEA) Assay for CYP3A5 using HepaRG (AID 2283493)
Outline: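 HepaRG plated 48 h, switched to serum-free induction medium, chemicals added 48 h (max 100 uM, half-log, 0.5% DMSO). RNA isolated; CYP3A5 by TaqMan qRT-PCR. Gain/loss vs DMSO.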

[11] = read-out: Fatty Acid-Binding Protein 1 (FABP1), FABP1 (gene 2168); assay: LTEA_HepaRG_FABP1: Life Technologies and Expression Analysis (LTEA) Assay for Fatty Acid-Binding Protein 1 (FABP1) using HepaRG (AID 2283494)
Outline: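 Differentiated human HepaRG cells were exposed in duplicate for 48 h in serum-free induction medium to 8-point half-log concentration series topping at 100 uM in 0.5% DMSO. FABP1 mRNA measured by TaqMan qRT-PCR, normalized to ACTB/GAPDH/POLR2A; bidirectional fit versus DMSO.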

[12] = read-out: Cytochrome P450 4A22 (Homo sapiens) (UniProt Q5TCH4); assay: LTEA_HepaRG_CYP4A22: Life Technologies and Expression Analysis (LTEA) Assay for Cytochrome P450 4A22 (CYP4A22) using HepaRG (AID 2283495)
Outline: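 Readout is CYP4A22 transcript induction or loss, quantified by qRT-PCR and normalized to ACTB, GAPDH and POLR2A. Human HepaRG cells receive test chemicals for 48 h at eight half-log concentrations from 100 uM in 0.5% DMSO.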

[13] = read-out: Cytochrome P450 7A1 (Homo sapiens) (UniProt P22680); assay: LTEA_HepaRG_CYP7A1: Life Technologies and Expression Analysis (LTEA) Assay for Cytochrome P450 7A1 (CYP7A1) using HepaRG (AID 2283496)
Outline: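 HepaRG cells plated 48 h, then switched to serum-free induction medium and exposed in duplicate for 48 h to 8-point half-log series from 100 uM in 0.5% DMSO. CYP7A1 mRNA by qRT-PCR (TaqMan), normalized to ACTB/GAPDH/POLR2A; bidirectional fit versus DMSO.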

[14] = read-out: Glutathione S-Transferase (GSTA2), GSTA2 (gene 2939); assay: LTEA_HepaRG_GSTA2: Life Technologies and Expression Analysis (LTEA) Assay for Glutathione S-Transferase (GSTA2) using HepaRG (AID 2283497)
Outline: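 Human HepaRG cells, plated 48 h, then exposed in serum-free induction medium for 48 h to eight half-log concentrations up to 100 uM in 0.5% DMSO, duplicate. GSTA2 mRNA by qRT-PCR, normalized to ACTB/GAPDH/POLR2A; bidirectional fit versus DMSO.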

[15] = read-out: Glutamate-cysteine ligase catalytic (GCLC), GCLC (gene 2729); assay: LTEA_HepaRG_GCLC: Life Technologies and Expression Analysis (LTEA) Assay for Glutamate-cysteine ligase catalytic (GCLC) using HepaRG (AID 2283498)
Outline: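 Differentiated human HepaRG cells, plated 48 h then switched to serum-free induction medium, were exposed in duplicate for 48 h to 8 half-log concentrations topping at 100 uM in 0.5% DMSO. GCLC mRNA was quantified by qRT-PCR against ACTB, GAPDH and POLR2A.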

[16] = read-out: growth arrest and DNA damage 45 (GADD45G), GADD45G (gene 10912); assay: LTEA_HepaRG_GADD45G: Life Technologies and Expression Analysis (LTEA) Assay for growth arrest and DNA damage 45 (GADD45G) using HepaRG (AID 2283499)
Outline: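 Gain or loss of GADD45G mRNA, quantified by TaqMan qRT-PCR against three housekeeping genes, is fitted in both directions relative to 0.5% DMSO. Human HepaRG cultures receive test chemical for 48 h at up to 100 uM.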

[17] = read-out: Glutamate-cysteine ligase regulatory (GCLM), GCLM (gene 2730); assay: LTEA_HepaRG_GCLM: Life Technologies and Expression Analysis (LTEA) Assay for Glutamate-cysteine ligase regulatory (GCLM) using HepaRG (AID 2283500)
Outline: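 Cells were plated, cultured 48 h, switched to serum-free induction medium, then dosed in duplicate for 48 h at eight half-log concentrations up to 100 uM. RNA was then profiled by qRT-PCR; gain or loss versus DMSO was fitted.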

[18] = read-out: Glutathione S-transferase M3 (GSTM3), GSTM3 (gene 2947); assay: LTEA_HepaRG_GSTM3: Life Technologies and Expression Analysis (LTEA) Assay for Glutathione S-transferase M3 (GSTM3) using HepaRG (AID 2283501)
Outline: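 HepaRG, plated 48 h, then serum-free induction medium; test chemical 48 h, duplicate; 100 uM top, half-log x8, 0.5% DMSO. Read-out: GSTM3 mRNA (TaqMan qRT-PCR, Fluidigm array). Bidirectional fit vs DMSO.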

[19] = read-out: Heat shock 70 kDa protein 1 (HSPA1A), gene 3303; assay: LTEA_HepaRG_HSPA1A: Life Technologies and Expression Analysis (LTEA) Assay for Heat shock 70 kDa protein 1 (HSPA1A) using HepaRG (AID 2283502)
Outline: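 Readout is HSPA1A transcript level by microfluidic qRT-PCR, normalized to three housekeeping genes and analysed for gain or loss of signal relative to 0.5% DMSO. Human HepaRG cultures received test chemicals for 48 h at up to 100 uM.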

[20] = read-out: Hypoxia-inducible factor 1-alpha (Homo sapiens) (UniProt Q16665); assay: LTEA_HepaRG_HIF1A: Life Technologies and Expression Analysis (LTEA) Assay for Hypoxia-inducible factor 1 (HIF1A) Trancription factor using HepaRG (AID 2283503)
Outline: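 Differentiated HepaRG cells in serum-free induction medium exposed 48 h, in duplicate, to 8-point half-log series from 100 uM in 0.5% DMSO. HIF1A mRNA measured by TaqMan qRT-PCR, normalized to ACTB/GAPDH/POLR2A, fitted bidirectionally versus DMSO.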

Measured: outcome

Hypoxia-inducible factor 1-alpha (Homo sapiens), sequence (Q16665 whole entry, looked up): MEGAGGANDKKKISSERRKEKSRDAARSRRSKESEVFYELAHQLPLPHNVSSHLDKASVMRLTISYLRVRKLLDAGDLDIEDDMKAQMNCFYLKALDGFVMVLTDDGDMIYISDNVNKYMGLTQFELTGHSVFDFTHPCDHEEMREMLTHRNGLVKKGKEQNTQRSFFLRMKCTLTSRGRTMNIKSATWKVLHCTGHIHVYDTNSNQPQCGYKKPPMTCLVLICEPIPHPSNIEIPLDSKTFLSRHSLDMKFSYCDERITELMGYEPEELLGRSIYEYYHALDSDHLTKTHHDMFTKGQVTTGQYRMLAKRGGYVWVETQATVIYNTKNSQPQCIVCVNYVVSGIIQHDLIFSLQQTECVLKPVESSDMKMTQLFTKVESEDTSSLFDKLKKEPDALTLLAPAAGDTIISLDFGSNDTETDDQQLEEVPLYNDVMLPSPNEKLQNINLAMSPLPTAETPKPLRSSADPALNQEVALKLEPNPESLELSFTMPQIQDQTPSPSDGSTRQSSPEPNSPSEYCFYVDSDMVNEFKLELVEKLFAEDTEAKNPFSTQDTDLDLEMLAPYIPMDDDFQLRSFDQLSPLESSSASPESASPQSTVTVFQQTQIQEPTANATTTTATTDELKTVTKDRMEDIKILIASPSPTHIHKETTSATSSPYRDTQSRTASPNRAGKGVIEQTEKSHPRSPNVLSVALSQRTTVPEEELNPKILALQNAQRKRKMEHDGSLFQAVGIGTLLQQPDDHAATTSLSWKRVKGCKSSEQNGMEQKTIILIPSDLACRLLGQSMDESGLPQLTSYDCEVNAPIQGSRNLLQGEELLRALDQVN
Cytochrome P450 3A4 (Homo sapiens), sequence (P08684 whole entry, looked up): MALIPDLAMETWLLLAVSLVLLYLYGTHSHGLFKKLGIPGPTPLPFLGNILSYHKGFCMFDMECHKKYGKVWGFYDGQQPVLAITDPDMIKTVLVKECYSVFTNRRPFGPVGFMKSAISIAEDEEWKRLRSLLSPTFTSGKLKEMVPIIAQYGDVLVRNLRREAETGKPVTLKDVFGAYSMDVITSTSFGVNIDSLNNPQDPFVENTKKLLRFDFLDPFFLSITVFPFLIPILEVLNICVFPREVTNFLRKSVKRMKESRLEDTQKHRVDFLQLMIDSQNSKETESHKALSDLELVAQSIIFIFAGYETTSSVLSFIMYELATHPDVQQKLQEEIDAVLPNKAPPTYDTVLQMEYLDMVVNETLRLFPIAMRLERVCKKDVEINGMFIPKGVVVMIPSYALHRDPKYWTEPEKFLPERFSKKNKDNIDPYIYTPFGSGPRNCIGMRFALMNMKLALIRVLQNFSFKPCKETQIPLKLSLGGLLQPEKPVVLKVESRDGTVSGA
Cytochrome P450 3A7 (Homo sapiens), sequence (P24462 whole entry, looked up): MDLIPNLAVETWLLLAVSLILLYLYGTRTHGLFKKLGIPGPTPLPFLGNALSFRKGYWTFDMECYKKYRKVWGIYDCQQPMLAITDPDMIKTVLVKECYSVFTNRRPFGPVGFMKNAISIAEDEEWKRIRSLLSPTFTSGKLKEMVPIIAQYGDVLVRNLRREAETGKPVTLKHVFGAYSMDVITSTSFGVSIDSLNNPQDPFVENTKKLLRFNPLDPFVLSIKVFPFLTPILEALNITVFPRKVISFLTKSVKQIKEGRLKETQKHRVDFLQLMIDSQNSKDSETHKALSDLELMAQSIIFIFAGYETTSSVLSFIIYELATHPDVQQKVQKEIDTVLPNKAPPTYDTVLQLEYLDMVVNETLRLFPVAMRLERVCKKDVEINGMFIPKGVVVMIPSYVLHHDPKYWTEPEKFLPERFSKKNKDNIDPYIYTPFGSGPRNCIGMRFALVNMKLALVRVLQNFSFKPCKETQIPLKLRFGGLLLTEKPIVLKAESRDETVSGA

CCC(C)=NO
inactive: [1] | [2] | [3] | [4] | [5] | [6] | [7] | [8] | [9] | [10] | [11] | [12] | [13] | [14] | [15] | [16] | [17] | [18] | [19] | [20]

Source: PubChem BioAssay (EPA / NIEHS)
